Measured values taken from ChEMBL document CHEMBL5606458, “ASAP - ZIKV NS2B-NS3 protease fluorescence single point” (2024).
Screen size: about 2,700 compounds; about 160 (5.9%) showed an effect of 50% or more. The sample holds strong results, similar compounds and a random draw of the others, so the mix is not that of the screen.

Biological target: Nonstructural protein 3 (Zika virus) (UniProt A0A024AXB9)
Sequence (A0A024AXB9 as listed by the source): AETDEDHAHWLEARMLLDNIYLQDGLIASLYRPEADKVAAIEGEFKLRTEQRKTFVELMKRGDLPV

c1ccc2c(CN3CCC(n4cccn4)CC3)c[nH]c2c1
inhibition (PRVABC59, Concentration 49.5 uM, Number of replicates 2.0, Standard deviation 0.7832462431332359 %): 26.9%
inhibition (PRVABC59, Concentration 99.01 uM, Number of replicates 2.0, Standard deviation 1.440111283496493 %): 42.5%
inhibition (PRVABC59, Concentration 198.0 uM, Number of replicates 2.0, Standard deviation 0.6771494756145803 %): 60.2%

NC(=O)[C@H]1CCCN(Cc2c[nH]c3ccccc23)C1
inhibition (PRVABC59, Concentration 49.5 uM, Number of replicates 2.0, Standard deviation 3.1390869089666538 %): 3.79%
inhibition (PRVABC59, Concentration 99.01 uM, Number of replicates 2.0, Standard deviation 3.56900861889403 %): 10.6%
inhibition (PRVABC59, Concentration 198.0 uM, Number of replicates 2.0, Standard deviation 2.510612912991002 %): 20.5%

NC[C@H]1C[C@H](NC(=O)[C@@H](NC(=O)OCc2ccccc2)c2ccc(OCc3ccccc3)cc2)C1
inhibition (PRVABC59, Concentration 49.5 uM, Number of replicates 2.0, Standard deviation 1.2395145381206512 %): 10.3%
inhibition (PRVABC59, Concentration 99.01 uM, Number of replicates 2.0, Standard deviation 2.826506577153246 %): 46.7%
inhibition (PRVABC59, Concentration 198.0 uM, Number of replicates 2.0, Standard deviation 0.7649713696189122 %): 82.7%

NC[C@H]1C[C@@H](NC(=O)[C@@H](NC(=O)OCc2ccccc2)c2ccc(OCc3ccccc3)cc2)C1
inhibition (PRVABC59, Concentration 49.5 uM, Number of replicates 2.0, Standard deviation 0.8838686407925086 %): 24%
inhibition (PRVABC59, Concentration 99.01 uM, Number of replicates 2.0, Standard deviation 0.4383595932929543 %): 66.8%
inhibition (PRVABC59, Concentration 198.0 uM, Number of replicates 2.0, Standard deviation 0.05241044906026695 %): 91.6%

COc1cnccc1NC(=O)c1cccn(CC(C)C)c1=O
inhibition (PRVABC59, Concentration 49.5 uM, Number of replicates 2.0, Standard deviation 2.517858799186995 %): 14.1%
inhibition (PRVABC59, Concentration 99.01 uM, Number of replicates 2.0, Standard deviation 2.0130939800794283 %): 24.9%
inhibition (PRVABC59, Concentration 198.0 uM, Number of replicates 2.0, Standard deviation 1.1565850502914639 %): 38%

O=C1NCc2ccccc2C12CCN(C1CS(=O)(=O)C1)CC2
inhibition (PRVABC59, Concentration 49.5 uM, Number of replicates 2.0, Standard deviation 2.478163590707131 %): -2.5%
inhibition (PRVABC59, Concentration 99.01 uM, Number of replicates 2.0, Standard deviation 1.6189007436906162 %): -1.76%
inhibition (PRVABC59, Concentration 198.0 uM, Number of replicates 2.0, Standard deviation 2.7604333789428463 %): -2.06%

N#C[C@H](c1c[nH]c2ccccc12)N1CCCCC1
inhibition (PRVABC59, Concentration 49.5 uM, Number of replicates 2.0, Standard deviation 0.9976655532404076 %): 2.57%
inhibition (PRVABC59, Concentration 99.01 uM, Number of replicates 2.0, Standard deviation 2.0662033924754 %): 3.53%
inhibition (PRVABC59, Concentration 198.0 uM, Number of replicates 2.0, Standard deviation 2.2933585318984724 %): 2.01%

CC(C)(CO)NC(=O)c1cc(Cl)cc(NC(=O)c2cc(Cl)ccc2O)c1
inhibition (PRVABC59, Concentration 49.5 uM, Number of replicates 2.0, Standard deviation 2.1093755895168673 %): 7.55%
inhibition (PRVABC59, Concentration 99.01 uM, Number of replicates 2.0, Standard deviation 4.458409623609473 %): 13.5%
inhibition (PRVABC59, Concentration 198.0 uM, Number of replicates 2.0, Standard deviation 1.5634862358558868 %): 19.6%

CN(C)Cc1ccc(C(=O)Nc2cc(Cl)cc(C(=O)NC(C)(C)CO)c2)[nH]1
inhibition (PRVABC59, Concentration 49.5 uM, Number of replicates 2.0, Standard deviation 0.7294034755731748 %): 25.7%
inhibition (PRVABC59, Concentration 99.01 uM, Number of replicates 2.0, Standard deviation 0.13537432871783928 %): 38.6%
inhibition (PRVABC59, Concentration 198.0 uM, Number of replicates 2.0, Standard deviation 2.37813693875156 %): 53.1%

CN(C)Cc1cccc(C(=O)Nc2cc(Cl)cc(C(=O)NC(C)(C)CO)c2)c1
inhibition (PRVABC59, Concentration 49.5 uM, Number of replicates 2.0, Standard deviation 1.8243044214328226 %): 6.06%
inhibition (PRVABC59, Concentration 99.01 uM, Number of replicates 2.0, Standard deviation 1.3712089412013073 %): 12.5%
inhibition (PRVABC59, Concentration 198.0 uM, Number of replicates 2.0, Standard deviation 2.8457565601547175 %): 22%
